Results: PubChem BioAssay (EPA / NIEHS)
Where “and” joins values, the source holds several entries; their conditions need not be identical. Identical values can stand only once. Records with an inconclusive call do not appear. The source holds several records for some structures; these can differ, active in one and inactive in another. Calls of active or inactive are those of the source. Rule for the calls: active = hit-call score of the fitted dose curve at least 0.9, where 1 is the maximum; inconclusive = response in the unintended direction; inactive = score below 0.9.

These compounds were tested on Cytochrome P450 2B6 (Homo sapiens) (UniProt P20813) (assay: CLD_CYP2B6_24hr: CellzDirect (CLD) Gene Expression Assay for xenobiotic metabolism (CYP2B6) at 24 hours (AID 2283686)).
Protocol: CLD_24hr is a cell-based, multiplexed-readout assay that uses hepatocyte, a human liver primary cell, with measurements taken at 24 hours after chemical dosing in a 96-well plate.CLD_CYP2B6_24hr is one of 16 assay component(s) measured or calculated from the CLD_24hr assay. It is designed to make measurements of mRNA induction, a form of inducible reporter, as detected with chemiluminescence signals by Quantitative Nuclease Protection Assay (qNPA) technology.Data from the assay component CLD_CYP2B6_24hr was analyzed at the endpoint, CLD_CYP2B6_24hr, in the positive analysis fitting direction relative to DMSO as the negative control and baseline of activity. Using a type of inducible reporter, gain-of-signal activity can be used to understand changes in the reporter gene as they relate to the gene CYP2B6. Furthermore, this assay endpoint can be referred to as a primary readout. To generalize the intended target to other relatable targets, this assay endpoint is annotated to the cyp intended target family, where subfamily is xenobiotic metabolism.
Human hepatocyte cultures were treated daily for two consecutive days with fresh dosing solutions containing appropriate concentrations of the 320 ToxCast chemicals (chemical identities were blinded to CellzDirect and other ToxCast collaborators), vehicle control (0.2% DMSO), and positive control inducers as summarized in Table 1. Due to the large number of treatment groups and chemicals examined, the ToxCast chemicals were divided into two groups (spanning two independent cultures of hepatocytes from separate donor preparations (Hu778: ToxCast plates 1 and 2; Hu776: ToxCast plates 3 and 4). Each preparation of human hepatocyte cultures was treated with respective vehicle control, medium only control, set of six positive controls/reference chemicals for the five hepatic receptor pathways, and a subset of eight of the ToxCast chemicals (indoxacarb, pyrithiobac-sodium, norflurazon, cyhalofop-butyl, methomyl, thiram, acetochlor, and propiconazole). These replicate data, coupled with internal replicates designed within the blinded ToxCast chemical library, provided additional data to evaluate interindividual differences between hepatocyte preparations and their potential impact on chemical profiles.Cell morphology and integrity were evaluated using phase-contrast microscopy as an indicator of hepatocyte cell health (Tyson & Green, 1987). Cultures for each treatment group (i.e., media, vehicle [0.2% DMSO], positive control inducers [multiple concentrations], and the ToxCast chemicals [multiple concentrations]) were observed and cell morphology was assessed relative to vehicle control cultures at each harvest time point (0, 6, 24, or 48 h). […] Images were evaluated at the conclusion of the study to assess changes in cell integrity and account for the effects of chemical exposure on uncharacteristic changes in concentration-dependent gene expression profiles. The results from these determinations of apparent cytotoxicity were annotated (yes/no) alongside the corresponding qNPA data for reference.At the conclusion of each treatment period, hepatocyte cultures (96-well) were washed with 1 volume of HBSS, lysed by addition of 25 ul ArrayPlate lysis buffer (HTG, Tucson, AZ), and 70 ul/well of Denaturation Oil, denatured by incubation at 95C for 10 min, and frozen at approximately -70C until analysis by nuclease protection assay (qNPA) (Roberts et al., 2007). For qNPA analysis, cell lysates were thawed at 50C for approximately 30 min, qNPA probes were added, and samples were incubated at 95C for 10 min to begin the detection process by denaturing the target RNA, dissociating the duplexes and secondary structure hybridization. At the conclusion of the hybridization period, S1 nuclease reagent was added to each sample to digest all nonprotected nucleotides at 50C for 60-90 min. […]
With `C=CCC1=C(C)C(OC(=O)C2C(C=C(C)C)C2(C)C)CC1=O` (stereo not given) the outcome was “inactive”.
`CCOC(=O)C(Cl)Cc1cc(-n2nc(C)n(C(F)F)c2=O)c(F)cc1Cl` (stereo not given) was tested, and the AC50 was 6.33 µM (active).
With `COC(=O)C(C)Oc1ccc(Oc2ccc(Cl)cc2Cl)cc1` (stereo not given) the AC50 was 20 µM (active) and 34.6 µM (active) and the outcome was “inactive”.
`O=C(O)COc1nc(Cl)c(Cl)cc1Cl` was tested, and the outcome was “inactive”.
With `Oc1ccccc1-c1ccccc1` the AC50 was 6.24 µM (active).
`CC(C)Oc1cc(-n2nc(C(C)(C)C)oc2=O)c(Cl)cc1Cl` was tested, and the AC50 was 0.829 µM (active).
In the case of `C=CCC1=C(C)[C@@H](OC(=O)[C@@H]2[C@@H](C=C(C)C)C2(C)C)CC1=O`, the AC50 is reported as 20 µM (active).
For `O=C(Nc1ccccc1)Nc1ccnc(Cl)c1`, the AC50 was 8.15 µM (active).
In the case of `COc1nc(C)nc(NC(=O)NS(=O)(=O)c2ccccc2CCC(F)(F)F)n1`, the AC50 is reported as 3.4 µM (active) and 5.71 µM (active) and 908 nM (active).
`CON(C)C(=O)Nc1ccc(Cl)c(Cl)c1` was tested, and the AC50 was 0.735 µM (active).
With `CCOC(=O)CC(SP(=S)(OC)OC)C(=O)OCC` (stereo not given) the outcome was “inactive”.
`CCCCOC(=O)c1ccccc1C(=O)OCCCC` was tested, and the outcome was “inactive” and the AC50 was 5.33 µM (active).
For `COc1ccc(C(c2ccc(OC)cc2)C(Cl)(Cl)Cl)cc1`, the AC50 was 7.11 µM (active).
For `COC(=O)N(OC)c1ccccc1COc1ccn(-c2ccc(Cl)cc2)n1`, the outcome was “inactive”.
For `CCc1nn(C)c(C(=O)NCc2ccc(C(C)(C)C)cc2)c1Cl`, the outcome was “inactive”.
`Cc1cc(Cl)ccc1OCC(=O)O` was tested, and the outcome was “inactive”.
For `N#Cc1nn(-c2c(Cl)cc(C(F)(F)F)cc2Cl)c(N)c1S(=O)C(F)(F)F` (stereo not given), the AC50 was 1.9 µM (active).
With `COc1nc(C)nc(NC(=O)NS(=O)(=O)c2ccccc2Cl)n1` the outcome was “inactive”.
In the case of `O=C(O)c1nc(Cl)ccc1Cl`, the outcome is reported as “inactive”.
`CCON=C(CC)C1=C(O)CC(c2c(C)cc(C)cc2C)CC1=O` (stereo not given) was tested, and the outcome was “inactive”.
In the case of `CNC(=O)ON=CC(C)(C)SC`, the outcome is reported as “inactive”.
With `COC(=O)c1ccccc1C(=O)OC` the outcome was “inactive”.
With `Fc1ccc(Oc2ccnc3cc(Cl)cc(Cl)c23)cc1` the outcome was “inactive”.
In the case of `CCCC1COC(Cn2cncn2)(c2ccc(Cl)cc2Cl)O1` (stereo not given), the AC50 is reported as 0.668 µM (active).
For `C=CC1(C)OC(=O)N(c2cc(Cl)cc(Cl)c2)C1=O` (stereo not given), the AC50 was 7.15 µM (active).
`CCCCC(CC)COC(=O)c1ccccc1C(=O)OCC(CC)CCCC` (stereo not given) was tested, and the outcome was “inactive”.
`CCCCNC(=O)n1c(NC(=O)OC)nc2ccccc21` was tested, and the outcome was “inactive”.
In the case of `Cc1c(F)c(F)c(COC(=O)C2C(/C=C(\Cl)C(F)(F)F)C2(C)C)c(F)c1F` (stereo not given), the AC50 is reported as 20 µM (active).
With `CC1COC(Cn2cncn2)(c2ccc(Oc3ccc(Cl)cc3)cc2Cl)O1` (stereo not given) the AC50 was 0.000442 µM (active).
In the case of `COc1nc(NC(C)C)nc(NC(C)C)n1`, the outcome is reported as “inactive”.
With `COP(=S)(OC)Oc1nc(Cl)c(Cl)cc1Cl` the AC50 was 5.02 µM (active).
With `CC(C)C1(C)N=C(c2nc3ccccc3cc2C(=O)O)NC1=O` (stereo not given) the outcome was “inactive”.
For `CO/C=C(/C(=O)OC)c1ccccc1Oc1cc(Oc2ccccc2C#N)ncn1`, the AC50 was 7.02 µM (active).
`CCOc1cc(Oc2ccc(C(F)(F)F)cc2Cl)ccc1[N+](=O)[O-]` was tested, and the outcome was “inactive”.
In the case of `OC(c1ccc(Cl)cc1)(c1cncnc1)c1ccccc1Cl` (stereo not given), the AC50 is reported as 1.24 µM (active).
In the case of `CCNc1nc(Cl)nc(NC(C)C)n1`, the AC50 is reported as 3.92 µM (active).
In the case of `CCOP(=S)(OCC)SCn1c(=O)oc2cc(Cl)ccc21`, the AC50 is reported as 3.97 µM (active).
For `CC(Oc1ccc(Cl)cc1Cl)C(=O)O` (stereo not given), the outcome was “inactive”.
